Drawing on PubChem BioAssay AID1850 (Southern Research Specialized Biocontainment Screening …, 2009), this text covers inhibition for 91 molecules.

Out of some 310,000 compounds screened, about 1,000 (0.32%) were called active. Not all results are given here. Potency and affinity values are given separately. Unmarked numbers belong to inactive results. How the calls were made is not given here.

The experiment in a line: Inhibition of PhoP regulon, Salmonella typhi GFP reporter cells, confirmation, 4 h (AID 1850).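 Further: 0% = induced wells with vehicle and 100% = uninduced wells.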 Conditions: Salmonella Typhi PhoP-promoter GFP reporter, fluorescence, at 50 µM, hits give high values.
One may read the inhibition as the relative decrease from the control value, in per cent. `O=C(NC1CCCCC1)C(c1ccncc1)N(Cc1ccc(F)cc1)C(=O)c1ccccn1` (stereo unspecified): the inhibition was -1.84%.
The result for `CN(C)CC(O)COc1cc2ccccc2cc1C(=O)N1CCCCC1` (stereo unspecified) reads 9.49%.
The result for `CCCCCCCC(=O)Nc1ccc(S(=O)(=O)Nc2nccs2)cc1` reads -7.23%.
In the case of `O=C1CSC(c2cccc([N+](=O)[O-])c2)N1CCN1CCCCC1` (stereo unspecified) it was -7.55%; in that of `CC(=O)c1c(N2CCOCC2)nc(=S)n(-c2ccc([N+](=O)[O-])cc2)c1C`, 3.58%.
For `Cc1cc(/C([O-])=C(/C(=S)Nc2ccc(F)cc2)[n+]2ccccc2)c(C)n1Cc1ccccc1Cl`, the inhibition is -18.8%.
`OCCN1CCN(c2ncnc3scc(-c4ccc(F)cc4)c23)CC1`: the inhibition is 4.62%.
For `Oc1ccc(CN2CCc3ccccc3C2)c2cccnc12`, the inhibition was -5.43%.
The result for `COc1ccccc1N1CCN(Cc2ccc(OC)c(OC)c2OC)CC1` reads 5.73%; that for `OCc1ccc(O)c2ncccc12`, 0.16%; that for `COc1ccccc1N1CCN(Cc2cc(Br)c(O)c3ncccc23)CC1`, 3.41%.
Take `COCCn1cnc2c1c(=O)n(CC(=O)OCC(=O)NCCCc1ccccc1)c(=O)n2Cc1ccccc1`: the inhibition was 5.65%.
The result for `Cc1nc2cc(NC(=O)c3ccc(S(=O)(=O)N(C)c4ccccc4)cc3)ccc2o1` reads -24.8%.
Consider `CC(C)NC(=O)CCCc1ccccc1`, for which the inhibition is -2.72%.
As to `CC[n+]1c(/C=C/C=C/N(C(C)=O)c2ccccc2)sc2ccccc21`, the inhibition is -299%.
In the case of `CC[n+]1c(/C=C/Nc2ccccc2)sc2ccccc21` it was 11.1%; in that of `CCN1/C(=C/C=C/C=C/C=C/c2sc3ccccc3[n+]2CC)Sc2ccccc21`, 5.61%; in that of `CC[n+]1c(/C=C(\C)SC)sc2ccccc21`, 8.28%.
The result for `CN(C)c1ccc(/C=C/C=C/c2sc3ccccc3[n+]2C)cc1` reads 14.1%; that for `CC[n+]1c(/C=C(/C)SC)sc2ccccc21`, -5.74%.
In the case of `COc1ccc(/C=C/C2=CCN(Cc3ccc(OC)cc3)CC2)cc1` it was 5.66%; in that of `COc1ccc(CN2CC(C(N)=O)Oc3ccccc32)cc1F` (stereo unspecified), -14.6%.
As for `Cc1ccccc1C(=O)Nc1c(C(=O)N2CCCC2)cnn1-c1ccccc1`, the inhibition is -11.9%.
As for `CN(C)S(=O)(=O)c1ccc(NC(=O)COC(=O)CC2CC3CCC2C3)cc1` (stereo unspecified), the inhibition was -11.3%.
In the case of `Cc1ccc(C)n1-c1ccccc1N` it was 7.67%; in that of `C/C(CC(=O)NC1C2CC3CC(C2)CC1C3)=N\NC(=O)Cc1cccs1` (stereo unspecified), 5.86%.
As for `CC(=O)Oc1c(C)cc(O)c2ccccc12`, the inhibition is -6.69%.
On to `CC(=O)c1coc2c1cc(O)c1ccccc12`, for which the inhibition is -10.2%.
In the case of `COc1ccc2[nH]cc(C(=O)CN3CCCC(C)(C)C3)c2c1` it was 12.1%; in that of `CCOC(=O)CCNC(=O)Nc1ccc2nc(C)n(Cc3ccccc3Cl)c(=O)c2c1`, 12%.
In the case of `CC(=O)N(Cc1cc2cc(C)c(C)cc2n2nnnc12)CC1COCCO1` (stereo unspecified), the inhibition is -4%.
The result for `CC(C)N(Cc1nc(-c2ccccc2)no1)C(=O)c1ccc2c(c1)OCO2` reads 1.2%.
In the case of `COc1ccc(CCC(=O)NCCOc2ccc(Cl)cc2)cc1` it was -4.36%; in that of `CN1CCc2nc(SCC(=O)Nc3ccc(OC(F)(F)F)cc3)c(C#N)c(-c3cccs3)c2C1`, -3.5%; in that of `COc1ccc(NC(=O)CSc2nc3c(c(-c4cccs4)c2C#N)CN(C)CC3)cc1OC`, 0.71%.
As for `COc1ccccc1Nc1ccc([N+](=O)[O-])cc1N`, the inhibition is 2.25%.
The result for `CC1CC(C)CN(S(=O)(=O)c2ccc3c(c2)CC(C)N3C(=O)C2CC2)C1` (stereo unspecified) reads -20.4%; that for `CCc1ccc(-c2cc(C)no2)cc1S(=O)(=O)N1CCN(c2ccc(OC)cc2)CC1`, -6.02%.
In the case of `O=[N+]([O-])c1cccc2c(N3CCOCC3)ccnc12` it was -0.36%; in that of `O=[N+]([O-])c1ccc(N2CCCC2)c2ncccc12`, -3.29%.
The result for `Cc1cc(C)cc(OCC(=O)Nc2cccc(-c3nnc(-c4ccco4)o3)c2)c1` reads 3.78%; that for `CCCCNC(=O)O[C@@H]1C[C@H]2CCC(=O)N3CC[C@@H](C1)[C@@H]23`, 4.97%.
On to `CCC(C)c1ccc(NC(=O)c2[nH]c(C)c(C(C)=O)c2C)cc1` (stereo unspecified), for which the inhibition is -9.52%.
In the case of `COc1ccc(C=Nc2ccc3[nH]ncc3c2)c(O)c1` it was 0.93%.
The result for `Cc1ccc(O)c(C=Nc2ccc3[nH]ncc3c2)c1` reads -7.82%; that for `CC1=C(C#N)C(c2cccnc2)C2=C(N1)c1ccccc1C2=O` (stereo unspecified), 1.42%.
In the case of `Cc1cccc(Nc2ccc(NCc3ccccc3)nn2)c1` it was 5.48%; in that of `Cc1ccc(Nc2ccc(NCc3ccccc3)nn2)cc1C`, -4.54%; in that of `O=C(O)/C=C/C(=O)N1CCN(c2ccc(F)cc2)CC1`, 2.57%.
For the molecule `Cc1c(Cc2ccccc2)c(=O)oc2cc(OCC(=O)N[C@@H](Cc3ccccc3)C(=O)O)ccc12`, the inhibition is 1.41%.
In the case of `C#CCOCCOCCOCCNc1nc(N2CCN(C(=O)C(Cc3cc4ccccc4[nH]3)n3cc(C(N)C(C)CC)nn3)CC2)nc(N2CCN(C(=O)C(Cc3cc4ccccc4[nH]3)n3cc(C(N)C(C)CC)nn3)CC2)n1` (stereo unspecified) it was 37.5%; in that of `C#CCOCCOCCOCCNc1nc(N2CCN(C(=O)[C@H](CCC(=O)O)n3cc(C(N)CC(C)C)nn3)CC2)nc(N2CCN(C(=O)[C@H](Cc3cc4ccccc4[nH]3)n3cc(C(N)CC(C)C)nn3)CC2)n1` (stereo partly specified), -7.76%; in that of `C#CCOCCOCCOCCNc1nc(N2CCN(C(=O)[C@H](Cc3cc4ccccc4[nH]3)n3cc(C(N)CC(C)C)nn3)CC2)nc(N2CCN(C(=O)[C@H](CCC(=O)O)n3cc(C(N)[C@H](C)CC)nn3)CC2)n1` (stereo partly specified), -6.17%.
The result for `C#CCOCCOCCOCCNc1nc(N2CCOCC2)nc(N2CCN(C(=O)[C@H](Cc3cc4ccccc4[nH]3)n3cc([C@@H](N)CC(C)C)nn3)CC2)n1` reads 7.58%; that for `CN(C)C(=S)Nc1ccc(Cc2ccncc2)cc1`, -0.62%; that for `CCN(Cc1ccccc1)C(=O)c1cccc(S(=O)(=O)N2CCN(c3ccccc3)CC2)c1`, 1.18%.
For `COCCCN1CN(S(=O)(=O)c2ccc(C)cc2C)c2nc3ccccc3nc21`, the inhibition is 6.06%.
In the case of `COCCCNC(=O)c1ccccc1N(Cc1ccccc1)S(=O)(=O)c1ccccc1` it was -7.24%; in that of `N=c1c2c(n(Cc3ccccc3)c3c1CCC3)CCC2`, -2.77%.
In the case of `N=c1c2c(n(Cc3ccc(F)cc3)c3c1CCC3)CCCC2` it was 5.47%; in that of `N=c1c2c(n(Cc3ccc([N+](=O)[O-])cc3)c3c1CCC3)CCCC2`, -1.87%; in that of `CCn1c2c(c(=N)c3c1CCC3)CCCC2`, 8.7%.
In the case of `Clc1cccc(CN2CCCCCC2)c1`, the inhibition was -6.25%.
In the case of `N=c1ccn(Cc2ccc(Cl)cc2Cl)cc1` it was 22.8%.
The result for `N=c1c2c(n(Cc3ccc(Br)cc3)c3c1CCC3)CCCC2` reads -4.26%; that for `N=c1c2c(n(Cc3ccc(F)cc3)c3c1CCC3)CCC2`, -1.84%; that for `COc1ccc(N2CCN(S(=O)(=O)CCNC(=O)/C=C/c3ccc4c(c3)OCO4)CC2)cc1`, -1.81%.
The result for `CC(C)NC(=O)C(=O)NCc1ccccn1` reads 15.4%.
For the molecule `CN(CCn1ccnc1)Cc1cn(Cc2ccccc2)nc1-c1ccc2c(c1)OCO2`, the inhibition was 8.95%.
The result for `CCCn1c(=O)c(C(=O)NCCc2ccc(OC)c(OC)c2)c(O)c2ccccc21` reads 3.2%.
The result for `CCn1c(/N=C/c2ccccc2O)nc2ccccc21` reads -0.93%.
The result for `CCN1CCSc2ccc(C(=O)NCc3ccc(OC(C)C)cc3)cc21` reads -2.46%; that for `O=C(CNCCC1=CCCCC1)Nc1ccccc1N1CCCCCC1`, 5.47%.
Consider `COc1ccc(NC(=O)CNCCC2=CCCCC2)cc1`, for which the inhibition was -8.03%.
The result for `Cc1ccc2c(c1)-c1ccccc1S(=O)(=O)N2` reads -6.75%; that for `Clc1ccc2ccc3cccnc3c2n1`, 2.67%; that for `O=S1(=O)NC(=NCCc2ccccn2)c2ccccc21`, -5.57%.
The result for `Cc1ccc2ccc3cccnc3c2n1` reads 2.32%.
In the case of `CCC(C)c1ccccc1N1CC(C(=O)Nc2cc(S(=O)(=O)N3CCOCC3)ccc2OC)CC1=O` (stereo unspecified) it was 1.56%.
Regarding `CSc1ccc(C2NC(=O)CCC2[N+](=O)[O-])cc1` (stereo unspecified), the inhibition was 9.78%.
In the case of `Cc1c(C(=O)N2CCN(C(=O)c3ccco3)CC2)oc2c(Cl)cccc12` it was 5.99%; in that of `O=C(O/N=C/C1=C(Cl)c2ccccc2CC1)c1ccc(F)cc1`, -1%; in that of `Cc1ccc(C(=O)O/N=C/C2=C(Cl)c3ccccc3CC2)cc1`, 3.65%.
Regarding `CCC(C)NCCOc1cc(C)cc(C)c1C` (stereo unspecified), the inhibition was 10.5%.
The result for `CCOC(=O)c1c(C)[nH]c(C)c1S(=O)(=O)N1c2ccccc2CC1C` (stereo unspecified) reads -32.7%.
`CCOc1ccccc1N1C(=O)NC(=O)C(CCc2ccncc2)(CCc2ccncc2)C1=O`: the inhibition is -6.46%.
In the case of `COC(=O)CSC1=NS(=O)(=O)c2ccccc21` it was -2.6%.
In the case of `CCc1cccc(NC(=O)CSc2nc3c(c(=O)[nH]2)CCCC3)c1` it was 8.6%; in that of `CN1CCN(/N=C/c2ccc(-c3ccccc3)cc2)CC1`, 1.69%; in that of `CN1CCN(/N=C/c2cccc(Cl)c2Cl)CC1`, 0.18%.
`CCC(C)(C)NC(=O)C(c1ccc(OC)cc1)N(C(=O)CCC(=O)Nc1cc(C)on1)c1cccc(OC)c1` (stereo unspecified): the inhibition is 1.27%.
